# Data published in PubChem BioAssay AID449728 (The Scripps Research Institute Molecular Screening Center, 2010).
# The campaign covered roughly 330,000 compounds. About 900 (0.27%) were called active. What follows is part of a selection rich in actives, with near analogues and random picks from the rest. A number with no mark means an inactive call.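 The calls were made as follows: active = inhibition above the campaign's mean inhibition across all tested compounds plus 3 SD (cut at about 9.9% in these data); inactive = the rest.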
# Assay: bacterial viability reduction in E. coli – absorbance, OD600, counter-screen for AddAB inhibitor project, primary screen (AID 449728);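 also: uninfected addAB+ strain grown without phage in ampicillin broth; 0% = DMSO wells and 100% = ciprofloxacin 0.95 µg/ml wells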
# Details: E. coli V3065 growth, 18 h, at 11.9 µM, stronger effect = higher value
row,Structure (SMILES),inhibition
1,O=C(CN1C(=O)COc2ccc(Cl)cc21)N1CCOCC1,1.26%
2,CCOc1ccc(/C=C/C(=O)OCC(=O)c2ccccc2OC)cc1OC,2.19%
3,CCNC(=S)N1CCN(c2ncccn2)CC1,0.78%
4,COc1cccc(-c2sc3ccc(OC)cc3c2-c2ccc(OCCN3CCCCC3)cc2)c1,-0.53%
5,O=S(=O)(c1ccc(Br)cc1)n1ccc2ccccc21,0.82%
6,Cc1nc2ccccc2nc(=O)c1NNc1ccc([N+](=O)[O-])cc1,-0.37%
7,Cc1cccc(NC(=O)c2ccc([N+](=O)[O-])o2)c1,27.2% (active)
8,O=C(NCC1CCCO1)/C(=C/c1ccc(Cl)cc1)NC(=O)c1ccccc1 (stereo unspecified),0.6%
9,O=C(Nc1cccnc1Cl)c1cc(-c2ccccc2O)on1,-1.11%
10,O=C(OCC1O[C@@H](OC(=O)c2cc(O)c(O)c(O)c2)[C@@H](OC(=O)c2cc(O)c(O)c(O)c2)[C@@H](OC(=O)c2cc(O)c(O)c(O)c2)[C@@H]1OC(=O)c1cc(O)c(O)c(O)c1)c1cc(O)c(O)c(O)c1 (stereo partly specified),23.6% (active)
11,COC(=O)c1c(NC(=O)COC(=O)[C@@H](NS(=O)(=O)c2ccccc2)C(C)C)sc2c1CCC2,-2.57%
12,COc1ccc(C(=O)c2c3ccc([N+](=O)[O-])cc3[n+]([O-])n2CCCN)cc1,9.95% (active)
13,CCOC(=O)c1ccc(NC(=O)Cn2cnc3cc(C)c(C)cc32)cc1,16.7% (active)
14,O=C1c2ccccc2NC(c2ccc(-c3cccc(Cl)c3)o2)N1O (stereo unspecified),19.2% (active)
15,CCCc1nc(N)nc2c1C(=O)CC(C)(C)C2,0%
16,O=C(NCC#CCSc1nnc(-c2cccc3ccccc23)o1)c1cccs1,10.2% (active)
17,COc1cc(OC)c2c(c1)OC(=O)CC2c1cc(OC)c(OC)c(OC)c1 (stereo unspecified),2.5%
18,CSC(=S)N/N=C/c1c[nH]c2ccccc12,12.8% (active)
19,Cc1ccc(/C=C/C(=O)Nc2ccc([N+](=O)[O-])c(NC(=O)/C=C/c3ccc(C)o3)c2)o1,-5.13%
20,Cc1nn2c3cc(N4CCOCC4)ccc3nc2c2ccccc12,0.55%
21,CC(C)(C)NC(=O)COC(=O)c1cc(Cl)ccc1[N+](=O)[O-],16% (active)

row,Structure (SMILES),inhibition
1,Cc1c(C=O)c2ccccc2n1CC(=O)O,2.1%
2,O=C(CSc1ccccn1)N1CCN(S(=O)(=O)c2ccc(Cl)cc2)CC1,-1.3%
3,Cc1cc(C)cc(C(=O)NC2C(=O)N3C(C(=O)O)=C(CSc4nnc(C)s4)CSC23)c1 (stereo unspecified),-0.85%
4,CCC1OC(c2ccc([N+](=O)[O-])cc2)=Nc2ccccc21 (stereo unspecified),-1.44%
5,CCCCCCCCCCCC(=O)O,-2.17%
6,C/C(CC(C)C)=N\Oc1nc(C)cc(C)n1,0.81%
7,O=C(O)C(c1ccccc1)N1C(=O)/C(=C\c2ccc(-c3cccc(Cl)c3)o2)SC1=S (stereo unspecified),-3.78%
8,OCc1ccc(-c2ccccc2)c(-c2ccccc2)c1,-4.27%
9,O=C(Nc1ccccc1F)C1C2C=CC3(O2)C1C(=O)N(c1cccnc1)C3C(=O)NC1CCCCC1 (stereo unspecified),-0.09%
10,CSCCC(NS(=O)(=O)/C=C/c1ccccc1)C(=O)N1CCC(C)CC1 (stereo unspecified),-0.42%
11,CC12C(=O)N(n3cnnc3)C(=O)C1C1C=CC2C1 (stereo unspecified),1.48%
12,CC(=O)OCCOCn1cnn2c(=O)c(Br)c(C)nc12,-2.04%
13,CC1CC(C)CN(CCC(=O)Nc2ccc3c(c2)CCC3)C1 (stereo unspecified),1.48%
14,O=c1ccc2c(-c3ccccc3S(=O)(=O)O)c3ccc(O)c(O)c3oc-2c1O,20.2% (active)
15,CCOCCCn1c(NN)nc2ccccc2c1=O,2.87%
16,Cc1ccc(CSCC2Nc3ccc(C(=O)N4CCN(c5ccc(F)cc5)CC4)cc3NC2=O)cc1 (stereo unspecified),-0.76%
17,COc1ccc(C(=O)/C=C/c2cccnc2)c(OC)c1,-1.21%
18,O=c1c(-c2ccc(Cl)cc2)[n+]([O-])c2ccccc2n1OCc1nc2ccccc2[nH]1,0.49%
19,NNC(=O)c1ccc(COCC(F)(F)C(F)F)cc1,3.04%
20,CC1CC(C)CN(CCOc2cccc3ccccc23)C1 (stereo unspecified),0.17%
